PREPL inh – PREPL enzyme inhibitors, primary screen, biochemical, fluorescence polarization. inhibition, % at 5.96 µM. recombinant PREPL, fluorescence polarization activity-based probe. Prolyl endopeptidase-like (Homo sapiens), Q4J6C6. actives 0.68% (n = 320,000); in the data active means inhibition above about 43%;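 further: 0% = enzyme with DMSO and 100% = wells lacking enzyme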
PP5 primary – PP5 phosphatase inhibitors, primary screen, biochemical, fluorescence; purified PP5c, OMFP substrate fluorescence; inhibition, % at 6.7 µM; actives 0.18% (n = 320,000); AID 1987, 2009;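 active means inhibition above the campaign's mean inhibition across all tested compounds plus 3 SD, cut at about 9.5% in these data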;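 further: 0% = DMSO only and 100% = 100 µM cantharidin control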
NadD inh – inhibitors of S. aureus NadD, primary screen, biochemical, colorimetric, uHTS; AID 602399, 2012; actives 0.78% (n = 360,000); inhibition, % at 20 µM; purified NadD enzyme, colorimetric absorbance read-out; Nicotinate-nucleotide adenylyltransferase NadD (Staphylococcus aureus N315); in the data active means inhibition above about 26%
Rpn11 inh – Rpn11 (PSMD14) deubiquitinase inhibitors, primary screen, biochemical, fluorescence polarization, uHTS | inhibition, % at 20 µM | human 26S proteasome, Ub4-pepOG fluorescence polarization; 20S core pre-blocked with epoxomicin | AID 588493, 2011 | actives 0.59% (n = 360,000) | 26S proteasome non-ATPase regulatory subunit 14 (Homo sapiens), O00487;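 active means inhibition at 20 µM, scaled to each plate's controls, above about 33%, limit read from the data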
PP1 counter – PP1-alpha phosphatase inhibitors, primary screen, counter-screen for PP5 inhibitor project, biochemical, fluorescence, OMFP substrate, single point. Serine/threonine-protein phosphatase PP1-alpha catalytic subunit (Homo sapiens), P62136. purified PP1alpha. inhibition, % at 6.7 µM. actives 0.9% (n = 320,000). AID 2235, 2010;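 active means inhibition above the mean inhibition of all tested compounds plus 3 SD, computed separately for each screening campaign, cut at about 15% in these data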
Target sequence (P62136 whole entry, looked up): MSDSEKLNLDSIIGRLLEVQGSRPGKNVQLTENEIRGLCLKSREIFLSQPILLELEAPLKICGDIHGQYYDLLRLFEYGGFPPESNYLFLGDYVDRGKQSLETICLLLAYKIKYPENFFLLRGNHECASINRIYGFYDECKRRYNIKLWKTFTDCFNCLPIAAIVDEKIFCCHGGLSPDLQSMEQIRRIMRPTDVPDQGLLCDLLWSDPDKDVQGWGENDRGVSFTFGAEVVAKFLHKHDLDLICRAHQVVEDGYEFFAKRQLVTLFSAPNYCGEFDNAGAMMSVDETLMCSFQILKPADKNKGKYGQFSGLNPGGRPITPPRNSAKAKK
NadD conf – inhibitors of S. aureus NadD, confirmation, biochemical, colorimetric, single concentration; shares compounds with NadD inh; purified S. aureus NadD, colorimetric enzyme assay; inhibition, % at 20 µM; actives 13% (n = 2,000); AID 624309, 2012; in the data active means inhibition mostly above about 42%, no sharp cut-off; inactive means mostly below about 42%
Numbers without * were called inactive; / = not tested or not shown. Most compounds without a hit are left out; they make up all but 2.4% or so of the library.

SMILES	PREPL inh	PP5 primary	NadD inh	Rpn11 inh	PP1 counter	NadD conf
COc1ccc(NC(=O)CSc2nc3c(cc2C#N)CN(C)CC3)cc1	10	0	30*	7	6	-8
COc1cc(OC)cc(C(=O)NCCOc2ccccc2)c1	8	0	-3	0	-1	/
COc1ccc(/C=N\NC(=O)CNC(=O)C2COc3ccccc3O2)cc1[N+](=O)[O-] (stereo not drawn)	3	2	4	-4	-3	/
COc1cccc(-c2cc(C(=O)Nc3nc4ccccc4s3)c3ccccc3n2)c1	2	2	36*	13	4	6
Cn1cnc(C(=O)NCc2ccc(CNC(=O)OC(C)(C)C)cc2)c1C(=O)NCc1ccc(CNC(=O)OC(C)(C)C)cc1	4	/	33*	-8	/	27
O=C(O)COc1ccc(/C=N/NC(=O)c2ccc(-c3csc(Nc4ccc(Cl)cc4)n3)cc2)cc1	/	/	71*	70*	/	9
Cc1ccccc1C1C(C#N)=C2NC(=O)c3c(sc4c3CCCCC4)N2C2=C1C(=O)CC(C)(C)C2 (stereo not drawn)	10	1	/	/	2	/
CC(C)C[C@@H](CN1CCC[C@H]1CN1C(=O)C(=O)NC[C@@H]1Cc1ccc(O)cc1)N1C[C@H](Cc2ccccc2)N(CC2CCCCC2)C(=O)C1=O	/	/	28	/	/	/
Cc1cccc(N2CCN(C(=S)c3ccc4c(c3)OCO4)CC2)c1	/	/	2	8	/	/
NC1=NC[C@H](Cc2ccccc2)N1CCCCC1CCCCC1	-2	2	3	-9	15	/
Cc1cc(C)n(-c2nc(Nc3ccccc3)nc(-n3nc(C)cc3C)n2)n1	4	2	17	2	-2	/
COc1ccc(OC[C@@H](O)CNC(=O)c2cccc3c2C(=O)c2ccc(-c4ccc(F)cc4OCc4ccccc4)cc2S3(=O)=O)cc1	20	/	35*	8	/	25
COc1ccc(Cl)cc1C(=O)NNC(=S)NC(=O)c1cc(-c2ccccc2)nc2ccccc12	9	-1	61*	19	-6	6
O=C(NCC(c1cccnc1)N1CCOCC1)NC1CCCCC1 (stereo not drawn)	-1	2	0	-2	-7	/
O=c1c2c3c(sc2n(CCN2CCCC2)c(=O)n1Cc1ccco1)CCCCC3	12	1	2	7	4	/
[O-]/C(=C(\C(=S)Nc1ccccc1F)[n+]1ccccc1)c1ccc(-c2ccccc2)cc1	-4	-1	31*	13	2	3
O=[N+]([O-])c1ccc(Cl)c(S(=O)(=O)Nc2cccc(-c3ccc(N4CCCC4)nn3)c2)c1	11	0	63*	7	5	52*
Nc1nonc1-n1nnc(C(=O)N/N=C/c2ccccc2)c1CN1CCc2ccccc21	7	0	61*	7	9	43
COc1ccc(-c2c/c(=N\c3nc(-c4ccccc4)c(C)s3)c3ccccc3o2)cc1O	22	2	39*	26	4	18
O=C(Nc1ccccc1)c1cccc2c(-c3cccnc3)coc12	/	/	-5	-7	/	/
COc1cc(OC)cc(C2=Cc3ccccc3C(CC(=O)c3ccco3)N2c2ccc(-c3ccc(C(N)=O)cc3)cc2)c1 (stereo not drawn)	/	/	28	/	/	/
CCCS(=O)(=O)NC(=O)C1(C)CCN(C(=O)c2ccccc2OC(C)=O)C1 (stereo not drawn)	/	/	0	-2	/	/
Clc1ccccc1-c1ccc(/C=N/Nc2nncc(-c3ccccc3)n2)o1	9	-3	32*	2	-7	10
NC(=O)[C@H]1CC2(CC(c3cccc(NC(=O)CC(c4ccccc4)c4ccccc4)c3)=NO2)CN1C(=O)C(c1ccccc1)c1ccccc1 (stereo partly drawn)	25	3	33*	7	17*	27
O=C(CNc1cccc(C(F)(F)F)c1)N/N=C/C1CCCCC1	11	5	-6	-1	-4	/
SMILES	PREPL inh	PP5 primary	NadD inh	Rpn11 inh	PP1 counter	NadD conf
CCc1ccc(NC(=O)N(C2CCCCC2)C(C)c2cccnc2)cc1 (stereo not drawn)	19	5	-4	-4	-6	/
COC(=O)c1c(NC(=O)/C=C/C(=O)O)sc(Cc2ccccc2)c1C	-8	4	-4	2	-2	/
Cc1cccc(C)c1-n1nnnc1C(c1ccnc2ccccc12)N(Cc1ccccc1)Cc1ccccc1 (stereo not drawn)	/	/	32*	/	/	28
FC(F)(F)c1ccccc1Cc1c(-c2ccc(Cl)cc2)nc2c3ccccc3ccn12	/	/	33*	/	/	9
Nc1c(C(=O)Nc2ccccc2)sc2nc(-c3ccco3)ccc12	17	2	35*	21	0	26
COC(=O)c1c(NC(=O)C2SC(=NC3CCCCC3)C(C(N)=O)=C2N)sc2c1CCCC2 (stereo not drawn)	5	2	38*	-4	-1	7
CCOc1cc(/C=N/NC(=O)c2ccc(-c3csc(Nc4ccc(C)cc4)n3)cc2)ccc1OCC(=O)O	/	/	53*	-8	/	27
COc1cccc(-n2c(SCC(=O)N3CCc4ccccc43)nnc2-c2c[nH]c3ccccc23)c1	5	0	38*	3	2	7
COc1ccc2nc(NC(=O)CSc3nnnn3C)sc2c1	1	1	-2	-6	-1	/
COc1ccc(C(=O)c2c(C)oc3ccc(O)c(CN4CCOCC4)c23)cc1	7	3	6	3	0	/
COC(=O)C1(CC2CC(c3ccc(Cl)cc3)=NO2)CCN(C(=O)OC(C)(C)C)CC1 (stereo not drawn)	4	4	-16	-3	3	/
CCc1nnc(NCC(=O)N2CCc3ccccc32)s1	6	-2	45*	5	15	46
Cc1ccc2nccc(C(=O)N3CCCC(Nc4ccc(F)cc4)C3)c2c1 (stereo not drawn)	6	2	-5	8	0	/
CCCCC(Br)C(=O)Nc1ccc(S(=O)(=O)Nc2cc(C)nc(C)n2)cc1 (stereo not drawn)	2	-1	5	5	1	/
CC1CC(C)CN(S(=O)(=O)c2ccc(NC(=O)[C@@H]3CCCN3C(=O)c3cccs3)cc2)C1 (stereo partly drawn)	0	2	0	0	-4	/
O=C(N[C@@H](Cc1ccccc1)C(=O)OCc1ccccc1)c1nc[nH]c1C(=O)N1CCN(c2ccccc2)CC1	19	3	30*	28	11	16
Cn1ncc(Cl)c1C(=O)NC(=S)Nc1sc2c(c1C#N)CCCCC2	7	2	29*	-8	-4	3
